# In PubChem BioAssay (NCI):
# The panel holds about 83,000 compounds, 20% with a hit somewhere; the sample as a whole holds those more often.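 Growth was measured after 48 h exposure to one concentration of compound in 96-well plates. Values under 10 count as active.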 A number with no mark means an inactive call. Calls of active or inactive are those of the source.
# Columns and labels:
# Experiment in all cases: NCI-60 one-dose screen, 48 h (100 = growth as untreated, 0 = no growth, -100 = all killed)
# Details in all cases: 10 µM unless noted
# SK-MEL-2 melanoma = test system: SK-MEL-2 melanoma
# EKVX NSCLC = test system: EKVX NSCLC
# SN12C renal = test system: SN12C renal
# UO-31 renal = test system: UO-31 renal
# TK-10 renal = test system: TK-10 renal
# ACHN renal = test system: ACHN renal
# A498 renal = test system: A498 renal
# CCRF-CEM leukemia = test system: CCRF-CEM leukemia
# MOLT-4 leukemia = test system: MOLT-4 leukemia
# SR leukemia = test system: SR leukemia
# RPMI-8226 leukemia = test system: RPMI-8226 leukemia
# OVCAR-8 ovarian = test system: OVCAR-8 ovarian
# OVCAR-5 ovarian = test system: OVCAR-5 ovarian
# OVCAR-4 ovarian = test system: OVCAR-4 ovarian
# SK-OV-3 ovarian = test system: SK-OV-3 ovarian
# IGROV1 ovarian = test system: IGROV1 ovarian
# OVCAR-3 ovarian = test system: OVCAR-3 ovarian
# HS 578T breast = test system: HS 578T breast
# NCI/ADR-RES ovarian = test system: NCI/ADR-RES ovarian
# CAKI-1 renal = test system: CAKI-1 renal
SMILES,growth (SK-MEL-2 melanoma),growth (EKVX NSCLC),growth (SN12C renal),growth (UO-31 renal),growth (TK-10 renal),growth (ACHN renal),growth (A498 renal),growth (CCRF-CEM leukemia),growth (MOLT-4 leukemia),growth (SR leukemia),growth (RPMI-8226 leukemia),growth (OVCAR-8 ovarian),growth (OVCAR-5 ovarian),growth (OVCAR-4 ovarian),growth (SK-OV-3 ovarian),growth (IGROV1 ovarian),growth (OVCAR-3 ovarian),growth (HS 578T breast),growth (NCI/ADR-RES ovarian),growth (CAKI-1 renal) [%]
Cc1nn(-c2ccccc2)c(Oc2ccccn2)c1-c1nc2ccccc2s1,99.2%,90.4%,100%,88.2%,103%,98.3%,106%,102%,-49.2% (active),33.9%,97.5%,102%,93.4%,98.7%,97.5%,90.6%,102%,110%,98.1%,
COC(=O)c1c2c(c(C)[n+]([O-])c1C)C(=O)C(NCc1ccc(Cl)cc1)=CC2=O,83.4%,70.9%,38%,79%,111%,67.5%,88.2%,58%,72.8%,48.6%,69.8%,33.1%,97.3%,36.6%,95.8%,61.2%,-7.64% (active),92.2%,54.8%,
Cc1nc(N2CCOCC2)sc1S(N)(=O)=O,98.6%,101%,94.5%,86.5%,90.1%,100%,93.4%,105%,107%,98.3%,102%,103%,96.5%,112%,102%,99.4%,102%,100%,102%,
Nc1ncnc2c1N=C(c1ccc3c(c1)OCO3)CC(c1cccc(Nc3ccnc4cc(Cl)ccc34)c1)N2 (stereo not given),68.7%,62.2%,50.7%,44%,65.7%,67.5%,61.5%,21.5%,52.7%,3.03% (active),-24% (active),51.1%,97%,,79.2%,59.4%,67.7%,87.1%,56.8%,
CN1CCN(Cc2ccc3c(NNC(=O)c4ccccc4)nc4cc(F)ccc4n23)CC1,57.7%,21.5%,17.2%,7.31% (active),30%,11.5%,-7.93% (active),12.2%,12%,7.6% (active),26.4%,17.6%,59.2%,24.1%,37.1%,21.7%,38.9%,70.6%,8.77% (active),
O=[N+]([O-])C1C(c2ccccc2)C12c1ccccc1-c1ccccc12 (stereo not given),-1.42% (active),77.9%,23%,28.3%,23.2%,29.6%,-12.8% (active),-12.1% (active),-17.1% (active),-14.8% (active),-17.3% (active),-28% (active),23.9%,57.2%,2.18% (active),20.5%,-31.2% (active),38.6%,-27.4% (active),
O=CC1(C2(C=O)c3ccccc3-c3ccccc32)c2ccccc2-c2ccccc21,-44.4% (active),-78.4% (active),-29.1% (active),-89.3% (active),-79.9% (active),-79% (active),-84.1% (active),-5.1% (active),-47.4% (active),-32.3% (active),-24% (active),-49.9% (active),-40.9% (active),-76.4% (active),-65% (active),-76.4% (active),-74.7% (active),-4.62% (active),-14% (active),
CCCCC(=O)c1ccco1,98.6%,98.7%,87.9%,79.1%,96%,96.7%,74.6%,92.3%,102%,98.2%,85.1%,98.9%,84.7%,97.3%,89.1%,91.1%,104%,95.2%,93.3%,
Oc1c(Cl)cc(Cl)c2ccc(Cn3cc(-c4ccc(C(F)(F)F)cc4)nn3)nc12,95.4%,81%,76.9%,68.5%,97.3%,36.7%,83.7%,6.1% (active),-8.16% (active),-16.8% (active),0.831% (active),70.7%,88.7%,62.2%,104%,78.9%,-16.1% (active),87.7%,100%,
CC[C@@H](C(=O)[C@@H](C)[C@@H](O)[C@H](C)[C@@H]1O[C@@H]([C@@H](CC)C(=O)NCCc2ccc(F)cc2)CC[C@@H]1C)C1O[C@]2(C=CC(=O)[C@]3(CC[C@@](C)([C@H]4CC[C@](O)(CC)[C@H](C)O4)O3)O2)[C@H](C)C[C@@H]1C (stereo not given in full),53%,29.6%,37.7%,19.2%,16.6%,9.48% (active),34.6%,40.1%,19.2%,41.9%,7.59% (active),32.2%,67.7%,-2.57% (active),44.7%,26.3%,10.5%,48.1%,29.6%,
Cc1ccc(Cc2cnc(NC(=O)c3cc(Br)cs3)s2)cc1,26.9%,78.3%,68.7%,71.7%,78.1%,81.9%,55.1%,31.8%,36.1%,18.2%,53.2%,82.7%,94.2%,77.3%,64.9%,49.6%,61.9%,73.2%,33.5%,
O=C1/C(=C\c2cn(-c3ccccc3)nc2-c2ccc(-c3cccs3)cc2)CCc2ccccc21,70.4%,68.5%,66.8%,54.2%,101%,79.5%,10.3%,48%,49.1%,15.9%,52.2%,82.5%,94.9%,75.1%,86.7%,56.5%,47.3%,81.8%,35.5%,
CCCCCCC1(C)NCCO1 (stereo not given),109%,112%,103%,83.7%,111%,103%,96.1%,90.2%,104%,94.5%,101%,96.6%,110%,,100%,79.8%,114%,126%,108%,
CCCCC[C@@H]1Cc2cc(O)c(C(=O)O)c3c2[C@H](C[C@]2(OC[C@@H](CC(=O)[C@@](C)(CC)C(=O)OC)[C@@H]2C)O3)O1,101%,113%,92.4%,99.6%,109%,97.5%,122%,116%,90.2%,105%,108%,99.4%,111%,104%,104%,103%,111%,99.8%,113%,
CNC(=O)c1cc(Oc2ccc3c(c2)sc2nc(-c4cc(OC)c(OC)c(OC)c4)cn23)ccn1,54.3%,50.2%,53.1%,30.3%,50.3%,51.9%,53.7%,39.4%,,35.5%,21%,49.1%,104%,,77.7%,72.7%,71.9%,70.2%,63.5%,43.6
O=C(O)/C(=C\c1ccc(Cl)cc1)c1ccc(Cl)cc1,90.3%,94.3%,90.4%,77.7%,106%,95.2%,94.9%,96.5%,,96.8%,100%,96.3%,74.1%,,111%,71.2%,101%,78%,90.1%,70.8
